According to PubChem BioAssay AID1159580 (chemical genetic matrix, 2015):
About 2,000 (36%) of roughly 5,500 compounds were called active. About 18% were inconclusive and are not listed. Cut-off read from the data, not from the text of the source: active = normalized growth mostly below about 0.91 (no sharp cut-off); inconclusive = no clear call, values can overlap the other calls; inactive = mostly above about 0.92. The list shows a part of the results.

Experiment: chemical genetic growth profiling, strain panel (AID 1159580);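 note: tested at 20 µM; growth read once vehicle control cultures reached saturation at 30 °C; 1 = growth at the plate median or of vehicle wells; lower values mean less growth of the strain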
Details: growth OD

Measured: normalized growth

CC12CCC(CC1)C(C)(C)O2
inactive: S. cerevisiae deletion strains, locus YJL187C, strain SWE1 (second series), active compounds read low 1 | S. cerevisiae deletion strains, locus YJL187C, strain SWE1, active compounds read low 0.989 | S. cerevisiae deletion strains, locus YJR043C, strain POL32, active compounds read low 0.989 | S. cerevisiae deletion strains, locus YJR066W, strain TOR1, active compounds read low 0.94 | S. cerevisiae deletion strains, locus YKL009W, strain mrt4, active compounds read low 1.03 | S. cerevisiae deletion strains, locus YKL068W, active compounds read low 1.01 | S. cerevisiae deletion strains, locus YKL085W, strain MDH1 (second series), active compounds read low 1.01 | S. cerevisiae deletion strains, locus YKL085W, strain MDH1, active compounds read low 1.01 | S. cerevisiae deletion strains, locus YKL160W, strain elf1, active compounds read low 1 | S. cerevisiae deletion strains, locus YKR001C, strain vps1, active compounds read low 1.01 | S. cerevisiae deletion strains, locus YKR026C, strain gcn3, active compounds read low 0.977 | S. cerevisiae deletion strains, locus YKR091W, strain srl3, active compounds read low 0.993 | S. cerevisiae deletion strains, locus YLL001W, strain dnm1, active compounds read low 0.985 | S. cerevisiae deletion strains, locus YLL026W, active compounds read low 0.977 | S. cerevisiae deletion strains, locus YLL041C, strain sdh2, active compounds read low 0.974 | S. cerevisiae deletion strains, locus YLR027C, strain aat2, active compounds read low 0.97 | S. cerevisiae deletion strains, locus YLR039C, strain RIC1, active compounds read low 1.01 | S. cerevisiae deletion strains, locus YLR058C, strain SHM2, active compounds read low 1.01 | S. cerevisiae deletion strains, locus YLR102C, strain apc9, active compounds read low 1.01 | S. cerevisiae deletion strains, locus YLR113W, strain HOG1, active compounds read low 0.994 | S. cerevisiae deletion strains, locus YLR221C, strain rsa3, active compounds read low 0.98 | S. cerevisiae deletion strains, locus YLR258W, strain gsy2, active compounds read low 0.976 | S. cerevisiae deletion strains, locus YLR262C, strain YPT6 (second series), active compounds read low 1.03 | S. cerevisiae deletion strains, locus YLR262C, strain YPT6, active compounds read low 1 | S. cerevisiae deletion strains, locus YLR268W, strain sec22, active compounds read low 0.994 | S. cerevisiae deletion strains, locus YLR320W, strain mms22, active compounds read low 0.994 | S. cerevisiae deletion strains, locus YLR330W, strain CHS5, active compounds read low 1.01 | S. cerevisiae deletion strains, locus YLR342W, strain FKS1 (second series), active compounds read low 1.04 | S. cerevisiae deletion strains, locus YLR342W, strain FKS1, active compounds read low 0.974 | S. cerevisiae deletion strains, locus YLR357W, strain rsc2, active compounds read low 0.932 | S. cerevisiae deletion strains, locus YLR370C, strain arc18, active compounds read low 0.972 | S. cerevisiae deletion strains, locus YLR371W, strain rom2, active compounds read low 1.02 | S. cerevisiae deletion strains, locus YLR384C, strain iki3, active compounds read low 0.974 | S. cerevisiae deletion strains, locus YLR418C, strain cdc73, active compounds read low 1.05 | S. cerevisiae deletion strains, locus YML016C, strain PPZ1, active compounds read low 1.01 | S. cerevisiae deletion strains, locus YML032C, strain rad52, active compounds read low 1.02 | S. cerevisiae deletion strains, locus YML120C, strain ndi1, active compounds read low 0.988 | S. cerevisiae deletion strains, locus YML124C, strain tub3, active compounds read low 1.02 | S. cerevisiae deletion strains, locus YMR058W, strain fet3, active compounds read low 0.98 | S. cerevisiae deletion strains, locus YMR078C, strain ctf18, active compounds read low 1.01 | S. cerevisiae deletion strains, locus YMR125W, strain sto1, active compounds read low 0.977 | S. cerevisiae deletion strains, locus YMR129W, active compounds read low 0.992 | S. cerevisiae deletion strains, locus YMR205C, strain PFK2, active compounds read low 0.99 | S. cerevisiae deletion strains, locus YMR223W, strain ubp8, active compounds read low 1.03 | S. cerevisiae deletion strains, locus YMR231W, strain pep5, active compounds read low 0.957 | S. cerevisiae deletion strains, locus YMR307W, strain GAS1, active compounds read low 0.998 | S. cerevisiae deletion strains, locus YNL067W, strain RPL9B, active compounds read low 1 | S. cerevisiae deletion strains, locus YNL071W, strain lat1, active compounds read low 0.984 | S. cerevisiae deletion strains, locus YNL183C, strain NPR1, active compounds read low 0.907 | S. cerevisiae deletion strains, locus YNL209W, strain ssb2, active compounds read low 0.98 | S. cerevisiae deletion strains, locus YNL233W, strain BNI4, active compounds read low 1.01 | S. cerevisiae deletion strains, locus YNL248C, strain rpa49, active compounds read low 0.978 | S. cerevisiae deletion strains, locus YNL250W, strain rad50, active compounds read low 0.99 | S. cerevisiae deletion strains, locus YNL271C, strain bni1, active compounds read low 1.01 | S. cerevisiae deletion strains, locus YNL298W, strain CLA4, active compounds read low 1.02 | S. cerevisiae deletion strains, locus YNL307C, strain MCK1, active compounds read low 1.01 | S. cerevisiae deletion strains, locus YNL322C, strain KRE1 (second series), active compounds read low 0.967 | S. cerevisiae deletion strains, locus YNR049C, strain mso1, active compounds read low 0.983 | S. cerevisiae deletion strains, locus YNR052C, strain pop2, active compounds read low 1.01 | S. cerevisiae deletion strains, locus YOL012C, strain htz1 0.871 | S. cerevisiae deletion strains, locus YOL147C, strain pex11, active compounds read low 1.01 | S. cerevisiae deletion strains, locus YOR001W, strain rrp6, active compounds read low 0.98 | S. cerevisiae deletion strains, locus YOR061W, strain CKA2, active compounds read low 1.01 | S. cerevisiae deletion strains, locus YOR069W, strain VPS5, active compounds read low 1 | S. cerevisiae deletion strains, locus YOR070C, strain gyp1, active compounds read low 0.971 | S. cerevisiae deletion strains, locus YOR080W, strain dia2, active compounds read low 0.975 | S. cerevisiae deletion strains, locus YOR083W, strain WHI5, active compounds read low 0.992 | S. cerevisiae deletion strains, locus YOR106W, strain vam3, active compounds read low 0.954 | S. cerevisiae deletion strains, locus YOR136W, strain idh2, active compounds read low 1 | S. cerevisiae deletion strains, locus YOR144C, strain elg1, active compounds read low 1.01 | S. cerevisiae deletion strains, locus YOR184W, strain ser1, active compounds read low 1 | S. cerevisiae deletion strains, locus YOR231W, strain MKK1, active compounds read low 1.01 | S. cerevisiae deletion strains, locus YOR265W, strain rbl2, active compounds read low 0.999 | S. cerevisiae deletion strains, locus YOR270C, strain vph1, active compounds read low 1.02 | S. cerevisiae deletion strains, locus YOR290C, strain snf2, active compounds read low 0.979 | S. cerevisiae deletion strains, locus YOR316C, strain cot1, active compounds read low 1.02 | S. cerevisiae deletion strains, locus YPL051W, strain arl3, active compounds read low 0.973 | S. cerevisiae deletion strains, locus YPL055C, strain LGE1, active compounds read low 1.02 | S. cerevisiae deletion strains, locus YPL078C, strain atp4, active compounds read low 0.995 | S. cerevisiae deletion strains, locus YPL106C, strain sse1, active compounds read low 0.978 | S. cerevisiae deletion strains, locus YPL240C, strain hsp82, active compounds read low 0.968 | S. cerevisiae deletion strains, locus YPL256C, strain CLN2, active compounds read low 0.977 | S. cerevisiae deletion strains, locus YPR119W, strain clb2, active compounds read low 1.02 | S. cerevisiae deletion strains, locus YPR141C, strain kar3, active compounds read low 1.03 | S. cerevisiae deletion strains, locus YPR163C, strain tif3, active compounds read low 1.02 | S. cerevisiae deletion strains, locus YPR167C, strain met16, active compounds read low 1.02 | S. cerevisiae deletion strains, strain wtn01, active compounds read low 1.03 | S. cerevisiae strains, strain wild type, active compounds read low 1.01
